{"source": "PubChem BioAssay (Tox21)", "note": "Values joined by “and” are separate entries in the source; they are usually repeats but may differ in a detail not shown here. Equal entries are not always repeated. Results filed as inconclusive are left out. Entries that show only a call come without a potency. Active and inactive are the calls of the source. Calls come from the whole dose curve; as a rule, active = well fitted cell-killing curve with a large enough effect in the repeat runs; inconclusive = weak or mixed curves; inactive = flat fitted curve, though single readings scatter. Potency is the fitted concentration of half-maximal effect."}
{"experiment": "qHTS RealTime-Glo MT Cell Viability Assay in HepG2 cells - 16 hour (AID 1224885); note: nearly all actives have a fitted effect of over 50% in size", "settings": "RealTime-Glo luminescence; series mostly up to 76.8 µM", "from_the_text": "U.S. Tox21 Program National Center for Advancing Translational Sciences [NCATS] NIH Chemical Genomics Center [NCGC] U.S. Environmental Protection Agency [EPA] National Institutes of Environmental Health Sciences [NIEHS] National Toxicology Program [NTP] U.S. Food and Drug Administration [FDA] Tox21 Assay Overview: Measure of cell viability is critical in the cell-base assay. Analysis of cell viability is necessary for the characterization of cell responses to cytotoxic drugs and environmental stress. A RealTime-Glo MT Cell Viability Assay to monitor cell viability in real time of continues cell culture during 40 hours of compound treatment was used to screen Tox21 10K library compounds in HepG2 cells. The RealTime-Glo MT Cell Viability Assay is a nonlytic, homogeneous, bioluminescent method to measure cell viability in real time using a simple, plate-based method. The assay involves adding NanoLuc luciferase and a cell-permeant prosubstrate to cells in culture. Viable cells reduce the proprietary prosubstrate to generate a substrate for NanoLuc luciferase. This substrate diffuses from cells into the surrounding culture medium, where it is rapidly used by the NanoLuc Enzyme to produce a luminescent signal. The signal correlates with the number of viable cells, making the assay well suited for cytotoxicity studies.\nTox21 Assay Protocol Summary: The mixture of HepG2 cell suspension and reagents were dispensed at 600cells/6 ul/well in 1536-well tissue culture treated black solid bottom plates using a Multidrop dispenser. After the assay plates were incubated at a 37 C/5% CO2 incubator for 5 hours, 23 nL of compounds dissolved in DMSO, positive and negative controls was transferred to the assay plate by a pintool work station. The plates were incubated at 37 C for 40 hours. The luminescence intensity were measured at 0h, 8h, 16h, 24h, 32h and 40h time points using ViewLux plate reader during compound treatment."}
{"smiles": "CNC(=O)Oc1cccc2c1OC(C)(C)C2", "Potency": "inactive"}
{"smiles": "CC(C)=CC1C(C(=O)OCc2cccc(Oc3ccccc3)c2)C1(C)C", "note": "(stereo not given)", "Potency": "inactive"}
{"smiles": "Nc1ccc([N+](=O)[O-])cc1N", "Potency": "inactive"}
{"smiles": "C=CC(Cl)CCl", "note": "(stereo not given)", "Potency": "inactive"}
{"smiles": "Nc1ccc2ccccc2c1", "Potency": "inactive"}
{"smiles": "CCOC(=O)c1ccccc1N", "Potency": "inactive"}
{"smiles": "CSc1nc(NC(C)C)nc(NC(C)C)n1", "Potency": "inactive"}
{"smiles": "CC1=C(C(=O)Nc2ccccc2)SCCO1", "Potency": "inactive"}
{"smiles": "Oc1ccc(Cl)cc1Cl", "Potency": "inactive"}
{"smiles": "CC1CC(=O)O1", "note": "(stereo not given)", "Potency": "inactive"}
{"smiles": "S=c1[nH]c2ccccc2[nH]1", "Potency": "inactive"}
{"smiles": "Cc1ccc(N=CN(C)C=Nc2ccc(C)cc2C)c(C)c1", "Potency": "inactive"}
{"smiles": "CCOP(=S)(OCC)SCSC(C)(C)C", "Potency": "inactive"}
{"smiles": "ClC(Cl)=C(Cl)C(Cl)=C(Cl)Cl", "Potency": "inactive"}
{"smiles": "C[N+](C)(C)C", "Potency": "inactive"}
{"smiles": "C=CC(=O)OCC(CC)(COC(=O)C=C)COC(=O)C=C", "Potency": "25.2 µM (active) and 13.8 µM (active)"}
{"smiles": "O=NN1CCOCC1", "Potency": "inactive"}
{"smiles": "COP(=S)(OC)Oc1ccc(S(=O)(=O)N(C)C)cc1", "Potency": "inactive"}
{"smiles": "CCNc1nc(Cl)nc(NC(C)(C)C#N)n1", "Potency": "inactive"}
{"smiles": "C[C@]12CCC(=O)C=C1CC[C@@H]1[C@@H]2CC[C@@]2(C)[C@H]1CC[C@]2(C)O", "Potency": "inactive"}
{"smiles": "CNC(=O)CSP(=S)(OC)OC", "Potency": "inactive"}
{"smiles": "CCCCOCCOC(C)=O", "Potency": "inactive"}
{"smiles": "NN=C(N)N", "Potency": "inactive"}
{"smiles": "C=C(C)C#N", "Potency": "inactive"}
{"smiles": "NC(=O)CN1CCCC1=O", "Potency": "inactive"}
{"smiles": "CC(C)Nc1ccc(Nc2ccccc2)cc1", "Potency": "54.7 µM (active) and 49 µM (active)"}
{"smiles": "CC(C)(C#N)N=NC(C)(C)C#N", "Potency": "inactive"}
{"smiles": "N#Cc1c(Cl)c(Cl)c(Cl)c(C#N)c1Cl", "Potency": "21.5 µM (active) and 6.16 µM (active)"}
{"smiles": "c1ccc2c(c1)Nc1ccccc1S2", "Potency": "inactive"}
{"smiles": "CCCCSP(=O)(SCCCC)SCCCC", "Potency": "inactive"}
{"smiles": "ClCC(Cl)CCl", "Potency": "inactive"}
{"smiles": "Cc1ccc([N+](=O)[O-])cc1", "Potency": "inactive"}
{"smiles": "CCOP(=S)(OCC)OP(=S)(OCC)OCC", "Potency": "inactive"}
{"smiles": "ClC(Cl)(Cl)Br", "Potency": "inactive"}
{"smiles": "CCCCC(C#N)(Cn1cncn1)c1ccc(Cl)cc1", "note": "(stereo not given)", "Potency": "inactive"}
{"smiles": "CC(C)Nc1nc(Cl)nc(NC(C)C)n1", "Potency": "inactive"}
{"smiles": "COc1ccc(C=O)cc1OC", "Potency": "inactive"}
{"smiles": "O=P(OCCCl)(OCCCl)OCCCl", "Potency": "inactive"}
{"smiles": "[Cl-].[Cl-].[Cl-].[Fe+3]", "Potency": "inactive"}
{"smiles": "Clc1cccc(C(Cl)(Cl)Cl)n1", "Potency": "inactive"}
